Measured values as given in PubChem BioAssay (NCATS).
Active and inactive are the calls of the source. The call rests on the fitted dose curve; in most records, active means well fitted curve in the direction sought with a large enough effect; inconclusive means small, poorly fitted or top-dose-only effect, or effect the other way, or another doubt; inactive means no such curve, though single readings can be large or run the other way.

experiment: Inducers of the Endoplasmic Reticulum Stress Response (ERSR) in human glioma: Validation (AID 504836); settings: human glioma cells, ER stress response reporter; series mostly up to 38.3 µM
Method in brief: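 Stably transfected U87-MG glioma cells carrying a GRP78-based luciferase sensor; 16 h compound incubation. Luminescence end-point read 10 min after Bright-Glo addition at room temperature.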

SMILES | outcome
CCN(CC)CCNC(=O)c1cc(S(C)(=O)=O)ccc1OC | inactive
CN1CCN(CC(=O)N2c3ccccc3C(=O)Nc3cccnc32)CC1 | inactive
CC(C)C(=O)c1c(C(C)C)nn2ccccc12 | inactive
CCN(CC)C(C)CN1c2ccccc2Sc2ccccc21 (stereo not drawn) | inactive
C1COC(NC(C2CC2)C2CC2)=N1 | inactive
CCn1nc(C(=O)O)c(=O)c2cc3c(cc21)OCO3 | inactive
CCN(CC)CCOC(=O)c1ccc(N)cc1 | inactive
COc1ccc2cc([C@H](C)C(=O)O)ccc2c1 | inactive
C[C@](N)(Cc1ccc(O)cc1)C(=O)O | inactive
NC(=O)c1ncn([C@@H]2O[C@H](CO)[C@@H](O)[C@H]2O)c1O | inactive
COc1cc(NS(C)(=O)=O)ccc1Nc1c2ccccc2nc2ccccc12 | inactive
CN(C)C(=O)Oc1ccc[n+](C)c1 | inactive
CN1C(C(=O)Nc2ccccn2)=C(O)c2ccccc2S1(=O)=O | inactive
CNCCCC12CCC(c3ccccc31)c1ccccc12 | inactive
CC(C)NCC(O)c1cc(O)cc(O)c1 (stereo not drawn) | inactive
CC(CCc1ccccc1)NCC(O)c1ccc(O)c(C(N)=O)c1 (stereo not drawn) | inactive
CCCCCCCCCCCCCCCC(=O)NCCO | inactive
Cc1nc2c([nH]1)c(=O)n(C)c(=O)n2Cc1ccco1 | inactive
CCN(Cc1ccncc1)C(=O)C(CO)c1ccccc1 (stereo not drawn) | inactive
NC/C=C/C(=O)O | inactive
CC(C)(C)NCC(O)c1cc(O)cc(O)c1 (stereo not drawn) | inactive
CC1COc2c(N3CCN(C)CC3)c(F)cc3c(=O)c(C(=O)O)cn1c23 (stereo not drawn) | inactive
c1ccc2c(c1)CCCC2C1=NCCN1 (stereo not drawn) | inactive
